{"source": "the supplement of paper PMC4022240", "test_in_all_cases": "peptide microarray binding signal (635 nm), min-max normalized on array (fraction of array maximum); higher = stronger binding", "key": {"[1]": {"target": "T1, HaloTag-ATRX ADD domain (163-292)", "T1 chain": "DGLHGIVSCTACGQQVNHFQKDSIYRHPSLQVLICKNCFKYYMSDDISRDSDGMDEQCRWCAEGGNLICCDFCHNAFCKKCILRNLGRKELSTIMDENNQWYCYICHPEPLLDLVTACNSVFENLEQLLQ", "how_it_was_run": "(§1)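 Binding signal is the mean intensity of triplicate spots, min-max scaled within each library. Histone 13-mer peptide–cellulose conjugates were spotted in triplicate on nitrocellulose with a Cy3 tracer and blocked overnight at 4°C. Probing lasted 1 h at 4°C, either with biotin-labelled HaloTag reader fusions (10 nM to 1 μM) and streptavidin-Alexa Fluor 647 or with rabbit histone antibodies (1:10,000 to 1:2,000) and anti-rabbit Alexa 647. An Axon GenePix 4000B read signal at 635 nm and misprints at 532 nm.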"}, "[2]": {"target": "HaloTag-ING2 PHD (mouse Ing2 200-280)", "how_it_was_run": "as §1"}, "[3]": {"target": "anti-H3K4me3 antibody ab8580", "how_it_was_run": "as §1"}, "[4]": {"target": "anti-H3K9me3 antibody ab8898", "how_it_was_run": "as §1"}, "[5]": {"details": "peptide region: H3 30-42, peptide modifications: H3K36ac H3K37me2, binder concentration: 1:2,000 dilution"}, "[6]": {"details": "peptide region: H3 30-42, peptide modifications: H3K36ac H3K37me2, binder concentration: 1:10,000 dilution"}, "[7]": {"details": "peptide region: H3 20-32, peptide modifications: H3T22ph H3K23me2, binder concentration: 1:2,000 dilution"}, "[8]": {"details": "peptide region: H3 20-32, peptide modifications: H3T22ph H3K23me2, binder concentration: 1:10,000 dilution"}, "[9]": {"details": "peptide region: H3 20-32, peptide modifications: H3T22ph H3K23me3, binder concentration: 1:2,000 dilution"}, "[10]": {"details": "peptide region: H3 20-32, peptide modifications: H3T22ph H3K23me3, binder concentration: 1:10,000 dilution"}, "[11]": {"details": "peptide region: H3 20-32, peptide modifications: H3R26me2s H3K27me3, binder concentration: 1:2,000 dilution"}, "[12]": {"details": "peptide region: H3 20-32, peptide modifications: H3R26me2s H3K27me3, binder concentration: 1:10,000 dilution"}, "[13]": {"details": "peptide region: H3 30-42, peptide modifications: H3K36me1, binder concentration: 1:2,000 dilution"}, "[14]": {"details": "peptide region: H3 30-42, peptide modifications: H3K36me1, binder concentration: 1:10,000 dilution"}}, "note": "± gives the standard deviation."}
{"binder": "PATGGVKKPHRYR", "note": "[H3 30-42 P A T G G V Kac Kme2 P H R Y R]", "values": [{"measurement": "peptide microarray binding signal", "setting": "[1]; peptide region: H3 30-42, peptide modifications: H3K36ac H3K37me2, binder concentration: 50 nM", "value": "0.0026 ± 5.2e-05"}, {"measurement": "peptide microarray binding signal", "setting": "[1]; peptide region: H3 30-42, peptide modifications: H3K36ac H3K37me2, binder concentration: 500 nM", "value": "0.00462 ± 0.00028"}, {"measurement": "peptide microarray binding signal", "setting": "[2]; peptide region: H3 30-42, peptide modifications: H3K36ac H3K37me2, binder concentration: 10 nM", "value": "0.00269 ± 6.6e-05"}, {"measurement": "peptide microarray binding signal", "setting": "[2]; peptide region: H3 30-42, peptide modifications: H3K36ac H3K37me2, binder concentration: 100 nM", "value": "0.00354 ± 8.3e-05"}, {"measurement": "peptide microarray binding signal", "setting": "[3]; [5]", "value": "0.00125 ± 9e-05"}, {"measurement": "peptide microarray binding signal", "setting": "[3]; [6]", "value": "0.00097 ± 2e-05"}, {"measurement": "peptide microarray binding signal", "setting": "[4]; [5]", "value": "0.00166 ± 9.8e-05"}, {"measurement": "peptide microarray binding signal", "setting": "[4]; [6]", "value": "0.00127 ± 0.0001"}]}
{"binder": "LATKAARKSAPAT", "note": "[H3 20-32 L A Tph Kme2 A A R K S A P A T]", "values": [{"measurement": "peptide microarray binding signal", "setting": "[1]; peptide region: H3 20-32, peptide modifications: H3T22ph H3K23me2, binder concentration: 50 nM", "value": "0.004921 ± 4.8e-05"}, {"measurement": "peptide microarray binding signal", "setting": "[1]; peptide region: H3 20-32, peptide modifications: H3T22ph H3K23me2, binder concentration: 500 nM", "value": "0.00605 ± 0.00026"}, {"measurement": "peptide microarray binding signal", "setting": "[2]; peptide region: H3 20-32, peptide modifications: H3T22ph H3K23me2, binder concentration: 10 nM", "value": "0.0107 ± 0.0003"}, {"measurement": "peptide microarray binding signal", "setting": "[2]; peptide region: H3 20-32, peptide modifications: H3T22ph H3K23me2, binder concentration: 100 nM", "value": "0.00893 ± 0.00037"}, {"measurement": "peptide microarray binding signal", "setting": "[3]; [7]", "value": "0.00359 ± 3.6e-05"}, {"measurement": "peptide microarray binding signal", "setting": "[3]; [8]", "value": "0.00268 ± 0.00016"}, {"measurement": "peptide microarray binding signal", "setting": "[4]; [7]", "value": "0.00201 ± 8.1e-05"}, {"measurement": "peptide microarray binding signal", "setting": "[4]; [8]", "value": "0.00196 ± 1.8e-05"}]}
{"binder": "LATKAARKSAPAT", "note": "[H3 20-32 L A Tph Kme3 A A R K S A P A T]", "values": [{"measurement": "peptide microarray binding signal", "setting": "[1]; peptide region: H3 20-32, peptide modifications: H3T22ph H3K23me3, binder concentration: 50 nM", "value": "0.00577 ± 0.00039"}, {"measurement": "peptide microarray binding signal", "setting": "[1]; peptide region: H3 20-32, peptide modifications: H3T22ph H3K23me3, binder concentration: 500 nM", "value": "0.0105 ± 0.00049"}, {"measurement": "peptide microarray binding signal", "setting": "[2]; peptide region: H3 20-32, peptide modifications: H3T22ph H3K23me3, binder concentration: 10 nM", "value": "0.0219 ± 0.0024"}, {"measurement": "peptide microarray binding signal", "setting": "[2]; peptide region: H3 20-32, peptide modifications: H3T22ph H3K23me3, binder concentration: 100 nM", "value": "0.026 ± 0.0027"}, {"measurement": "peptide microarray binding signal", "setting": "[3]; [9]", "value": "0.0775 ± 0.0084"}, {"measurement": "peptide microarray binding signal", "setting": "[3]; [10]", "value": "0.0633 ± 0.0092"}, {"measurement": "peptide microarray binding signal", "setting": "[4]; [9]", "value": "0.0523 ± 0.0034"}, {"measurement": "peptide microarray binding signal", "setting": "[4]; [10]", "value": "0.0244 ± 0.0027"}]}
{"binder": "LATKAARKSAPAT", "note": "[H3 20-32 L A T K A A Rme2s Kme3 S A P A T]", "values": [{"measurement": "peptide microarray binding signal", "setting": "[1]; peptide region: H3 20-32, peptide modifications: H3R26me2s H3K27me3, binder concentration: 50 nM", "value": "0.00342 ± 5.6e-05"}, {"measurement": "peptide microarray binding signal", "setting": "[1]; peptide region: H3 20-32, peptide modifications: H3R26me2s H3K27me3, binder concentration: 500 nM", "value": "0.003095 ± 2.4e-05"}, {"measurement": "peptide microarray binding signal", "setting": "[2]; peptide region: H3 20-32, peptide modifications: H3R26me2s H3K27me3, binder concentration: 10 nM", "value": "0.00889 ± 0.00023"}, {"measurement": "peptide microarray binding signal", "setting": "[2]; peptide region: H3 20-32, peptide modifications: H3R26me2s H3K27me3, binder concentration: 100 nM", "value": "0.00808 ± 0.00038"}, {"measurement": "peptide microarray binding signal", "setting": "[3]; [11]", "value": "0.0443 ± 0.0026"}, {"measurement": "peptide microarray binding signal", "setting": "[3]; [12]", "value": "0.0353 ± 0.0044"}, {"measurement": "peptide microarray binding signal", "setting": "[4]; [11]", "value": "0.082 ± 0.006"}, {"measurement": "peptide microarray binding signal", "setting": "[4]; [12]", "value": "0.0554 ± 0.0085"}]}
{"binder": "PATGGVKKPHRYR", "note": "[H3 30-42 P A T G G V Kme K P H R Y R]", "values": [{"measurement": "peptide microarray binding signal", "setting": "[1]; peptide region: H3 30-42, peptide modifications: H3K36me1, binder concentration: 50 nM", "value": "0.0102 ± 0.00043"}, {"measurement": "peptide microarray binding signal", "setting": "[1]; peptide region: H3 30-42, peptide modifications: H3K36me1, binder concentration: 500 nM", "value": "0.015 ± 0.0004"}, {"measurement": "peptide microarray binding signal", "setting": "[2]; peptide region: H3 30-42, peptide modifications: H3K36me1, binder concentration: 10 nM", "value": "0.0184 ± 0.00087"}, {"measurement": "peptide microarray binding signal", "setting": "[2]; peptide region: H3 30-42, peptide modifications: H3K36me1, binder concentration: 100 nM", "value": "0.0275 ± 0.0015"}, {"measurement": "peptide microarray binding signal", "setting": "[3]; [13]", "value": "0.00478 ± 0.00043"}, {"measurement": "peptide microarray binding signal", "setting": "[3]; [14]", "value": "0.00474 ± 0.00045"}, {"measurement": "peptide microarray binding signal", "setting": "[4]; [13]", "value": "0.00237 ± 7.4e-05"}, {"measurement": "peptide microarray binding signal", "setting": "[4]; [14]", "value": "0.00277 ± 4.8e-05"}]}
